We go through 61 molecules from paper PMC4336329 (PLoS ONE, 2015).

Molecules are shown by their SMILES. The campaign covered roughly 310,000 compounds. About 14,000 (4.5%) showed an effect of 50% or more. Effects have a minus sign here. The entries come from a sample that favours strong results as a whole.
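Further: peak tail current of the secondary pulse compared with the same well before compound.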

In the assay the target is human ether-à-go-go-related gene (hERG) potassium channel (human, UniProt Q12809). Kind of assay: primary screen, population patch clamp on CHO cells stably expressing hERG; higher = less effect of the substance.
Sequence of human ether-à-go-go-related gene (hERG) potassium channel (Q12809 whole entry, looked up): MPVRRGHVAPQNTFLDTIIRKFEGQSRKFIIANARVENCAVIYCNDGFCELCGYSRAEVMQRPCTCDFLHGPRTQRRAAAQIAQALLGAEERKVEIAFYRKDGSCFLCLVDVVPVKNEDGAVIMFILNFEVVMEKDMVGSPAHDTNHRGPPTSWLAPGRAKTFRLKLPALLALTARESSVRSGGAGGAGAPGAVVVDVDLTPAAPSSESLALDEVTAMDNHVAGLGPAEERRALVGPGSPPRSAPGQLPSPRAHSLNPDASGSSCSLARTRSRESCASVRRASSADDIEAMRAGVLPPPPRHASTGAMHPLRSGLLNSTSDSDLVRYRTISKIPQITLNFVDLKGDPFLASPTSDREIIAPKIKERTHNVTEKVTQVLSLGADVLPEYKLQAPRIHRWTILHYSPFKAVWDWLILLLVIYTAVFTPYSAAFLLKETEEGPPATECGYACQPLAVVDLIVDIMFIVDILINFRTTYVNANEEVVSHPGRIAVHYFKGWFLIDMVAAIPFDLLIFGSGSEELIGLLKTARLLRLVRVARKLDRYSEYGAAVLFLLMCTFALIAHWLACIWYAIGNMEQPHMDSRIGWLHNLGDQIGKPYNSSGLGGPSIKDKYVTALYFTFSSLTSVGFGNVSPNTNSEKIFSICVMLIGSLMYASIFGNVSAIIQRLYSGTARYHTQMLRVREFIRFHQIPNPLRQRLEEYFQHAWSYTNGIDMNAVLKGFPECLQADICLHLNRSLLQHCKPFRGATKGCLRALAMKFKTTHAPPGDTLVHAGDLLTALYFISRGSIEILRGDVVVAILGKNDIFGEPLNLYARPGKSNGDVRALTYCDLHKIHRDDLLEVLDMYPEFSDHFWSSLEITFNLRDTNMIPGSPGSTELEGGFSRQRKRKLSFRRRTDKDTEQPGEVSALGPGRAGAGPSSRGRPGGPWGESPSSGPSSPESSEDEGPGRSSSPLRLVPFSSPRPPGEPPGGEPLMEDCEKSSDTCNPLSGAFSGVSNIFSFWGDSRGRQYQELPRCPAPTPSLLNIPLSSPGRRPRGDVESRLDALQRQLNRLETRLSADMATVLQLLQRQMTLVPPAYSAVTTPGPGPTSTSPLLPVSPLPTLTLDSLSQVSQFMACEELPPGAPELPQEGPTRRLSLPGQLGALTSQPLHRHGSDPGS
Regarding `CC1=NN(C(N)=S)C(=O)C1N=Nc1cccc(Cl)c1` (stereo not shown), the “hERG current change (%, negative = inhibition) at 10uM” value is recorded as 17.2%.

Turning to `CC1CCCC(C(=O)O)N1C(=O)CCSC(=O)c1ccccc1` (stereo not shown), the “hERG current change (%, negative = inhibition) at 10uM” value was -0.246%.

With `O=C(CN1CCN(C(=O)c2cccc(F)c2)CC1)Nc1ccccc1F`, the “hERG current change (%, negative = inhibition) at 10uM” value is recorded as -70.1%.

`CCOc1ccccc1C(=O)Nc1cnn(Cc2ccc(F)cc2)c1`: the “hERG current change (%, negative = inhibition) at 10uM” value is on record as -58.8%.

Take `CCC(C)N(CCNC(=O)CC1Oc2ccc(C)cc2NC1=O)C1CCCCC1` (stereo not shown): the “hERG current change (%, negative = inhibition) at 10uM” value is -71.5%.

Turning to `Cc1ccc(C(=O)NC(=S)Nc2cc(C(F)(F)F)ccc2Cl)cc1`, the “hERG current change (%, negative = inhibition) at 10uM” value is 20.3%.

Turning to `O=C(CCN1C(=O)/C(=C/C=C/c2ccccc2)SC1=S)Nc1nc2ccccc2s1`, the “hERG current change (%, negative = inhibition) at 10uM” value was 18.3%.

On to `O=C(COC(=O)c1ccc(O)cc1O)Nc1cc(-c2ccccc2)nn1-c1ccccc1`, for which the “hERG current change (%, negative = inhibition) at 10uM” value amounted to -9.42%.

For the molecule `CCOC(=O)C1(P(=O)(c2ccc(Cl)cc2)c2ccc(Cl)cc2)CCC1`, the “hERG current change (%, negative = inhibition) at 10uM” value was determined as -25.2%.

As for `CCn1c(C2CCN(S(=O)(=O)c3ccc(OC)cc3)CC2)n[nH]c1=S`, the “hERG current change (%, negative = inhibition) at 10uM” value came to -18%.

In the case of `Cc1cc(-n2c(SCC(=O)NCCC3=CCCCC3)nc3n[nH]c(C)c3c2=N)ccc1Cl`, the “hERG current change (%, negative = inhibition) at 10uM” value was 4.5%.

For the molecule `CCn1cc(CN2CCC(C(=O)Nc3cccc(-c4cccc(Cl)c4)c3)CC2)cn1`, the “hERG current change (%, negative = inhibition) at 10uM” value is -67.9%.

Turning to `O=C(NCCCn1ccnc1)c1cc([N+](=O)[O-])cc([N+](=O)[O-])c1`, the “hERG current change (%, negative = inhibition) at 10uM” value is given as -4.05%.

Turning to `CCC(C)NC(=O)Cn1nc(C(F)(F)F)c2c1CCC2` (stereo not shown), the “hERG current change (%, negative = inhibition) at 10uM” value is listed as 1.83%.

Take `CC(C)(C)NC(=O)N1CCCN(c2ccc(C(F)(F)F)cn2)CC1`: the “hERG current change (%, negative = inhibition) at 10uM” value is given as -0.47%.

With `COc1ccc(CNC(=O)Nc2ccc([N+](=O)[O-])cc2)cc1`, the “hERG current change (%, negative = inhibition) at 10uM” value turned out to be 5.47%.

For the molecule `CN(CC(=O)Nc1ccncc1)S(=O)(=O)c1ccc(Cl)cc1`, the “hERG current change (%, negative = inhibition) at 10uM” value is given as -5.97%.

In the case of `Cc1ccc(C(=O)OCC(=O)Nc2cc(C(C)(C)C)nn2-c2ccccc2)c(O)c1`, the “hERG current change (%, negative = inhibition) at 10uM” value worked out at -8.07%.

Turning to `CCCCOC(=O)Cn1c(=O)n(CC(=O)OCCCC)c2cc(C)ccc21`, the “hERG current change (%, negative = inhibition) at 10uM” value is -69.4%.

As for `COc1cccc(C(=O)Nc2cnn(C(C)C)c2)c1`, the “hERG current change (%, negative = inhibition) at 10uM” value is listed as 9.94%.

As for `CCN1CCN(CCOc2ccc(Br)cc2C)CC1.O=C(O)C(=O)O`, the “hERG current change (%, negative = inhibition) at 10uM” value is recorded as -46.6%.

As for `CCn1cc(CNC(=O)/C=C/c2ccc([N+](=O)[O-])cc2)cn1`, the “hERG current change (%, negative = inhibition) at 10uM” value was -33.6%.

Take `Cc1cc(N2CCCCC2)nc2c(C)cccc12`: the “hERG current change (%, negative = inhibition) at 10uM” value was 15%.

On to `Cc1ccc(Oc2ncccc2/C=N/OCc2ccc(Cl)cc2Cl)cc1`, for which the “hERG current change (%, negative = inhibition) at 10uM” value is recorded as 14.7%.

For the molecule `CCOc1cc(C(=O)OCC(=O)Nc2ccc(SC(F)F)cc2)cc(OCC)c1OCC`, the “hERG current change (%, negative = inhibition) at 10uM” value is listed as 4.57%.

On to `O=C(O)CCSc1nnc(COc2ccc([N+](=O)[O-])cc2)n1-c1ccccc1`, for which the “hERG current change (%, negative = inhibition) at 10uM” value is reported as 22.8%.

Take `Cc1ccc(-n2cc(-c3ccc([N+](=O)[O-])cc3)[nH]c2=S)c(C)c1`: the “hERG current change (%, negative = inhibition) at 10uM” value is reported as -51.3%.

With `O=S(=O)(NCC(c1ccc2c(c1)OCO2)N1CCOCC1)c1ccc(Br)cc1` (stereo not shown), the “hERG current change (%, negative = inhibition) at 10uM” value stood at -16%.

Consider `Cc1ccc2[nH]cc(CCCN3C(=O)c4ccccc4C3=O)c2c1`, for which the “hERG current change (%, negative = inhibition) at 10uM” value is on record as -51.4%.

In the case of `O=C(Nc1cc(C(=O)N2CCN(c3ccccc3O)CC2)ccc1Cl)c1cccs1`, the “hERG current change (%, negative = inhibition) at 10uM” value is -60.1%.

Regarding `CCOC(=O)c1ccccc1NC(=O)c1cccc2c1C(=O)N(C1CCN(C(=O)OCC)CC1)C2`, the “hERG current change (%, negative = inhibition) at 10uM” value came to -30.4%.

As to `CN1CCN(C(=O)c2ccccc2Nc2ccc(SC(F)F)cc2)CC1.Cl`, the “hERG current change (%, negative = inhibition) at 10uM” value is given as -26%.

Turning to `COc1ccc(CCNc2ncnc3c2oc2ccccc23)cc1OC.Cl`, the “hERG current change (%, negative = inhibition) at 10uM” value is listed as 0.357%.

For `CCOC(=O)c1c(C)[nH]c(C)c1S(=O)(=O)N(C)CC(=O)Nc1ccccc1C`, the “hERG current change (%, negative = inhibition) at 10uM” value was 14.4%.

For `O=C(NCCc1ccccn1)c1ccc(OC2CCN(CCc3ccccc3)CC2)cc1`, the “hERG current change (%, negative = inhibition) at 10uM” value came out at -41.9%.

As for `Cc1sc(NC(=O)c2ccco2)c(C(c2cccnc2)N2CCN(C)CC2)c1C` (stereo not shown), the “hERG current change (%, negative = inhibition) at 10uM” value was -32.7%.

Take `Cc1cccc(C)c1N(CC(O)Cn1c2ccccc2c2ccccc21)S(C)(=O)=O` (stereo not shown): the “hERG current change (%, negative = inhibition) at 10uM” value was 18.6%.

On to `CCN1CCn2c3c(c4cc(Cl)ccc42)CCCC31.Cl` (stereo not shown), for which the “hERG current change (%, negative = inhibition) at 10uM” value turned out to be -39.1%.

For the molecule `N=c1c2c3c(sc2ncn1Nc1ccccc1)CCC3`, the “hERG current change (%, negative = inhibition) at 10uM” value is reported as -29.6%.

For the molecule `Cc1[nH]c2ccccc2c1C(=O)CN1CCSCC1`, the “hERG current change (%, negative = inhibition) at 10uM” value is reported as 5.84%.

`COc1ccc2cc(CN(Cc3cccs3)Cc3nnnn3Cc3ccccc3)c(=O)[nH]c2c1`: the “hERG current change (%, negative = inhibition) at 10uM” value is -11.3%.

With `CCOc1ccc(C(=O)N2CCC3(CC2)NCCc2[nH]cnc23)cc1`, the “hERG current change (%, negative = inhibition) at 10uM” value is -70.1%.

On to `CCC(=O)N1CCc2cc(Br)cc(S(=O)(=O)N3CCCCC3CC)c21` (stereo not shown), for which the “hERG current change (%, negative = inhibition) at 10uM” value is recorded as 0.791%.

Take `CC1(C)C2C/C(=N\O)C(C)(/[N+]([O-])=C/c3cccc([N+](=O)[O-])c3)CC21` (stereo not shown): the “hERG current change (%, negative = inhibition) at 10uM” value is -10.7%.

In the case of `Cc1cc(NC(=O)C(Cl)c2ccccc2)no1` (stereo not shown), the “hERG current change (%, negative = inhibition) at 10uM” value was determined as -0.0237%.

As for `O=C(CCNS(=O)(=O)c1ccc(Br)cc1)NCc1ccc2c(c1)OCO2`, the “hERG current change (%, negative = inhibition) at 10uM” value is given as -3.3%.

On to `COC(=O)c1sccc1NC(=O)c1c(-c2ccccc2)noc1C`, for which the “hERG current change (%, negative = inhibition) at 10uM” value worked out at -26.5%.

On to `Cc1cc(C(=O)CN2C(=O)NC3(CCCCC3)C2=O)c(C)n1C`, for which the “hERG current change (%, negative = inhibition) at 10uM” value is -10.3%.

On to `CCc1cc2c(=O)c(-c3nc4ccccc4n3C)c(C)oc2c(CN2CCN(C)CC2)c1O`, for which the “hERG current change (%, negative = inhibition) at 10uM” value is 14.3%.

Regarding `Cl.O=C(COc1ccc(Br)cc1CNCCc1ccccc1)NCc1ccccc1`, the “hERG current change (%, negative = inhibition) at 10uM” value was -61.1%.

Take `CCOc1ccc(CNC(=O)c2ccc(Sc3ccc(Cl)cc3)c(NC(C)=O)c2)cc1`: the “hERG current change (%, negative = inhibition) at 10uM” value is recorded as -8.57%.

As for `CCN(CC(=O)NCc1ccc(F)cc1)Cc1nc2cc(Cl)ccc2c(=O)[nH]1`, the “hERG current change (%, negative = inhibition) at 10uM” value is recorded as -72.6%.

As for `O=C(O)C(=O)O.c1ccc2c(OCCCCN3CCOCC3)cccc2c1`, the “hERG current change (%, negative = inhibition) at 10uM” value was found to be 10.7%.

Regarding `CCN1CCN(Cc2cc(OC)c3c(c2)OCO3)CC1`, the “hERG current change (%, negative = inhibition) at 10uM” value is given as 9.99%.

As to `Cc1ccc2c(c1)c1c(n2CC(O)CN2CCOCC2)CCCC1.Cl` (stereo not shown), the “hERG current change (%, negative = inhibition) at 10uM” value stood at 9.32%.

For `O=c1[nH]c(=O)n(C2CCCCCC2)c(O)c1C=NCc1cccnc1`, the “hERG current change (%, negative = inhibition) at 10uM” value is recorded as -9.79%.

As for `CCn1c(C)nnc1SCC(=O)Nc1ccc(C(C)=O)cc1`, the “hERG current change (%, negative = inhibition) at 10uM” value was determined as 11.5%.

With `COC(=O)C1=C(c2ccc(C(C)=O)cc2)C[C@@H]2CC[C@H]1N2C(=O)N1CCC(O)(c2ccc(Cl)cc2)CC1`, the “hERG current change (%, negative = inhibition) at 10uM” value is -73.6%.

As for `Brc1cnc(N2CCCCC2)nc1N1CCOCC1`, the “hERG current change (%, negative = inhibition) at 10uM” value stood at -6.45%.

For the molecule `CCCC1(CCC)NC(=O)N(CC(=O)c2cc(C)n(-c3ccc4c(c3)OCO4)c2C)C1=O`, the “hERG current change (%, negative = inhibition) at 10uM” value turned out to be 5.65%.

As for `CNc1nc(NCc2ccccc2)c2ccccc2n1.Cl`, the “hERG current change (%, negative = inhibition) at 10uM” value is listed as -68.1%.
